# Laboratory results from the supplement of paper PMC12494721.
# Where a name gives a salt, the structure may show the parent alone.
# What was measured:
# Details in all cases: incubation time: 27 h, anaerobic, 37 °C;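 for the amine columns active = adjusted P below 0.05 in both replicates with a change the same way and a mean fold change under 0.8 or over 1.25; inactive = the rest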
# [1] = test system: Clostridium sporogenes DSM 1664; experiment: growth (OD595) fold change vs plate DMSO controls (fold change (ratio)); higher = more growth
# Outline: (§1)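 The 96-well mGAM cultures had been kept anaerobic for 27 h at 37 °C before being shaken and read at 595 nm. Blank subtraction, compound background correction with 20 µM compound solutions in water, and a calibration factor of 5 turned the readings into OD. Growth is given as the fold change versus the median of plate DMSO controls. Fold changes above 1.5 were set to NA, and the values are means of 2 biological replicates.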
# Escherichia coli IAI1 [2] = experiment: as above
# Outline: as §1
# [3] = test system: Klebsiella aerogenes DSM 30053; experiment: as above
# Outline: as §1
# [4] = test system: Ruminococcus gnavus DSM 108212; experiment: as above
# Outline: as §1
# [5] = test system: Klebsiella aerogenes DSM 30053; experiment: fold change of Histamine concentration vs plate DMSO controls (fold change (ratio)); higher = more amine produced, active = hit call of the paper (significant change in both replicates, either direction)
# Outline: (§2)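 Anaerobic mGAM cultures of four gut bacterial strains were grown at 37 °C for 27 h in 80 µL wells, starting at OD 0.1 before 1:1 dilution. Compounds were at 20 µM final (sweeteners 50 µM). Whole cultures were extracted with cold acetonitrile/methanol containing 0.1% formic acid and centrifuged. Amines were quantified by LC–triple-quadrupole MS (dynamic MRM) against external calibration curves and drift-corrected within batch. Each value is the fold change versus plate DMSO controls, averaged over 2 biological replicates.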
# [6] = test system: Clostridium sporogenes DSM 1664; experiment: fold change of Tryptamine concentration vs plate DMSO controls (fold change (ratio)); higher = more amine produced, active = hit call of the paper (significant change in both replicates, either direction)
# Outline: as §2
# [7] = test system: Ruminococcus gnavus DSM 108212; experiment: as above
# Outline: as §2
# Escherichia coli IAI1 [8] = experiment: fold change of Putrescine concentration vs plate DMSO controls (fold change (ratio)); higher = more amine produced, active = hit call of the paper (significant change in both replicates, either direction)
# Outline: as §2
# [9] = test system: Klebsiella aerogenes DSM 30053; experiment: as above
# Outline: as §2
# Escherichia coli IAI1 [10] = experiment: fold change of Cadaverine concentration vs plate DMSO controls (fold change (ratio)); higher = more amine produced, active = hit call of the paper (significant change in both replicates, either direction)
# Outline: as §2
# [11] = test system: Klebsiella aerogenes DSM 30053; experiment: as above
# Outline: as §2
# [12] = test system: Ruminococcus gnavus DSM 108212; experiment: fold change of 2-Phenylethylamine concentration vs plate DMSO controls (fold change (ratio)); higher = more amine produced, active = hit call of the paper (significant change in both replicates, either direction)
# Outline: as §2
SMILES,growth [1],growth (Escherichia coli IAI1 [2]),growth [3],growth [4],fold change of Histamine concentration [5],fold change of Tryptamine concentration [6],fold change of Tryptamine concentration [7],fold change of Putrescine concentration (Escherichia coli IAI1 [8]),fold change of Putrescine concentration [9],fold change of Cadaverine concentration (Escherichia coli IAI1 [10]),fold change of Cadaverine concentration [11],fold change of 2-Phenylethylamine concentration [12]
CN(C)C(=O)COC(=O)Cc1ccc(OC(=O)c2ccc(NC(=N)N)cc2)cc1 [Camostat mesylate] (20 µM),1.07,1.01,1.04,0.958,0.897 (inactive),1.01 (inactive),0.982 (inactive),1.02 (inactive),1.02 (inactive),1.02 (inactive),1.02 (inactive),0.999 (inactive)
COc1ccc(C(=O)c2ccccc2O)c(O)c1 [Dioxybenzone] (20 µM),0.846,0.791,0.972,0.955,0.962 (inactive),1 (inactive),0.977 (inactive),0.86 (inactive),0.985 (inactive),1.07 (inactive),0.996 (inactive),0.937 (inactive)
CC(=O)S[C@@H]1CC2=CC(=O)CC[C@]2(C)[C@H]2CC[C@@]3(C)[C@@H](CC[C@@]34CCC(=O)O4)[C@H]12 [Spironolactone] (20 µM),1.1,0.915,0.916,0.833,1 (inactive),1.03 (inactive),1.06 (inactive),1.02 (inactive),1.01 (inactive),1.02 (inactive),1 (inactive),1.01 (inactive)
CCCCOC(=O)c1ccc(N)cc1 [Butamben] (20 µM),1.36,1,1.01,0.962,1 (inactive),1.04 (inactive),0.94 (inactive),0.935 (inactive),0.988 (inactive),1.01 (inactive),0.999 (inactive),0.915 (inactive)
CCN[C@H]1C[C@H](C)S(=O)(=O)c2sc(S(N)(=O)=O)cc21 [Dorzolamide hydrochloride] (20 µM),1.23,1.05,1.02,1.15,0.991 (inactive),0.996 (inactive),0.977 (inactive),1.06 (inactive),0.977 (inactive),0.965 (inactive),0.993 (inactive),0.992 (inactive)
Nc1ccc(C(=O)NCC(=O)O)cc1 [Aminohippuric acid] (20 µM),0.256,0.163,0,0.295,0.944 (inactive),0.982 (inactive),1.03 (inactive),1.04 (inactive),1.01 (inactive),0.988 (inactive),1.01 (inactive),1.03 (inactive)
Brc1c(NC2=NCCN2)ccc2nccnc12 [Brimonidine L-tartrate] (20 µM),0.988,1.06,0.999,1.03,0.928 (inactive),1.07 (inactive),0.885 (inactive),0.973 (inactive),0.971 (inactive),0.919 (inactive),1.06 (inactive),1.05 (inactive)
O=C(O)c1ccccc1Nc1cc(Cl)ccc1C(=O)O [Lobenzarit disodium] (20 µM),0.929,1,1.02,1.08,1.02 (inactive),1.07 (inactive),0.976 (inactive),0.987 (inactive),0.994 (inactive),0.932 (inactive),1 (inactive),1.01 (inactive)
O=c1[nH]cnc2c1ncn2[C@@H]1O[C@H](CO)[C@@H](O)[C@H]1O [Inosine] (20 µM),0.976,1.01,1.01,0.919,1.01 (inactive),1.06 (inactive),0.997 (inactive),1.02 (inactive),1.02 (inactive),1.01 (inactive),0.997 (inactive),0.963 (inactive)
CO[C@H]1/C=C/O[C@@]2(C)Oc3c(C)c(O)c4c(O)c(c(/C=N/N5CCN(C)CC5)c(O)c4c3C2=O)NC(=O)/C(C)=C\C=C\[C@H](C)[C@H](O)[C@@H](C)[C@@H](O)[C@@H](C)[C@H](OC(C)=O)[C@@H]1C [Rifampicin] (20 µM),0.000637,0.224,0.627,0.187,0.732 (inactive),0.0227 (active),0.145 (active),0.718 (active),0.768 (inactive),1.14 (inactive),1.06 (inactive),0.131 (active)
COc1ccc2cc([C@@H](C)C(=O)O)ccc2c1 [(R) Naproxen sodium salt] (20 µM),0.979,1.08,1.07,0.811,1.03 (inactive),1.07 (inactive),1.05 (inactive),0.951 (inactive),0.974 (inactive),0.956 (inactive),1 (inactive),1.11 (inactive)
CC(C)(C)CC(C)(C)c1ccc(O)c(Cc2ccc(Cl)cc2Cl)c1 [Clofoctol] (20 µM),0.000434,0.973,1.01,0.559,1.01 (inactive),0.0134 (active),0.143 (active),0.999 (inactive),1.01 (inactive),1.01 (inactive),1.01 (inactive),0.132 (active)
c1cnc(N2CCN(Cc3ccc4c(c3)OCO4)CC2)nc1 [Piribedil] (20 µM),0.986,1,1.07,0.998,0.934 (inactive),1.18 (inactive),1.02 (inactive),1.03 (inactive),0.971 (inactive),0.962 (inactive),0.996 (inactive),0.991 (inactive)
COc1ccccc1N1CCN(CCCNc2cc(=O)n(C)c(=O)n2C)CC1 [Urapidil hydrochloride] (20 µM),0.984,0.934,1,0.999,0.993 (inactive),1.04 (inactive),0.977 (inactive),0.978 (inactive),1.01 (inactive),1.03 (inactive),1 (inactive),0.971 (inactive)
CC(=O)O[C@H]1C[C@@H]2CC[C@@H]3[C@H](CC[C@@]4(C)[C@H]3C[C@H]([N+]3(C)CCCCC3)[C@@H]4OC(C)=O)[C@@]2(C)C[C@@H]1N1CCCCC1 [Vecuronium bromide] (20 µM),0.99,0.99,1.01,0.872,1.04 (inactive),1.01 (inactive),0.967 (inactive),0.872 (inactive),1 (inactive),0.992 (inactive),0.992 (inactive),1.03 (inactive)
COC(=O)C1=C(C)NC(C)=C(C(=O)OC2CCCN(Cc3ccccc3)C2)C1c1cccc([N+](=O)[O-])c1 (stereo not drawn) [Benidipine hydrochloride] (20 µM),1.1,1.23,1.02,0.864,0.929 (inactive),0.912 (inactive),0.983 (inactive),1.24 (inactive),1.02 (inactive),0.989 (inactive),1.02 (inactive),0.986 (inactive)
CCCOC(=O)NCCCN(C)C (20 µM),1.08,0.981,0.968,1.17,1.06 (inactive),1.05 (inactive),1.09 (inactive),0.952 (inactive),0.821 (inactive),0.93 (inactive),1.05 (inactive),1.22 (inactive)
NC(=O)c1ncn([C@@H]2O[C@H](CO)[C@@H](O)[C@H]2O)n1 [Ribavirin] (20 µM),1.13,0.988,0.979,0.942,0.947 (inactive),1.01 (inactive),0.994 (inactive),0.781 (inactive),0.973 (inactive),1.09 (inactive),1.01 (inactive),0.967 (inactive)
CC1(C)O[C@@H]2C[C@H]3[C@@H]4CCC5=CC(=O)C=C[C@]5(C)[C@H]4[C@@H](O)C[C@]3(C)[C@]2(C(=O)CO)O1 [Desonide] (20 µM),0.99,1.02,1.01,1.21,1.05 (inactive),1.18 (inactive),1.14 (inactive),0.903 (inactive),0.991 (inactive),0.893 (inactive),0.997 (inactive),1.23 (inactive)
CC[N+](C)(CC)CCOC(=O)C1c2ccccc2Oc2ccccc21 [Methantheline bromide] (20 µM),0.956,1.01,0.979,0.897,1.05 (inactive),0.999 (inactive),1.01 (inactive),1.04 (inactive),1.01 (inactive),1.02 (inactive),0.984 (inactive),1.05 (inactive)
Cc1cccc(N(C)C(=S)Oc2ccc3ccccc3c2)c1 [Tolnaftate] (20 µM),1.02,0.997,0.984,0.839,0.984 (inactive),1.04 (inactive),1.06 (inactive),1.04 (inactive),1.01 (inactive),1 (inactive),1 (inactive),1.04 (inactive)
NC(=O)c1cnccn1 [Pyrazinamide] (20 µM),0.992,1.04,1,1.12,0.957 (inactive),1.04 (inactive),0.958 (inactive),1.01 (inactive),1 (inactive),0.98 (inactive),1.01 (inactive),0.906 (inactive)
CCN[C@H]1CN(CCCOC)S(=O)(=O)c2sc(S(N)(=O)=O)cc21 [Brinzolamide] (20 µM),1.17,1.04,1,1.04,1 (inactive),1.02 (inactive),0.944 (inactive),1.05 (inactive),0.989 (inactive),1.01 (inactive),1 (inactive),0.899 (inactive)
CC(=O)N1CCN(c2ccc(OCC3COC(Cn4ccnc4)(c4ccc(Cl)cc4Cl)O3)cc2)CC1 (stereo not drawn) [Ketoconazole] (20 µM),1.17,0.988,1,0.945,0.927 (inactive),1.03 (inactive),0.984 (inactive),1.04 (inactive),0.979 (inactive),1.02 (inactive),0.994 (inactive),0.937 (inactive)
